Measurements as given in PubChem BioAssay (NCATS).
Results filed as inconclusive are left out. Entries that show only a call come without a potency. Unmarked numbers belong to inactive results. Active and inactive are the calls of the source. The call rests on the fitted dose curve; in most records, active means well fitted curve in the direction sought with a large enough effect; inconclusive means small, poorly fitted or top-dose-only effect, or another doubt; inactive means no such curve, though single readings can be large; an effect the other way counts as inactive or inconclusive.

Columns and labels:
[1] = test system: Es-2; experiment: Primary qHTS to identify gynecologic anti-cancer compounds using libraries of approved drugs and bioactive compounds (AID 1345084); details: Gynecologic cancer cell panel viability, ATPlite luminescence, 48 h; series mostly up to 57.5 µM; further: nearly all actives have a fitted effect of over 55% in size
Method in brief: (§1)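 Cytotoxicity screen measuring ATP content by luciferase luminescence. Each compound is applied at five concentrations for 48 h at 37 C with 5% CO2.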

[2] = test system: HeLa; experiment: as above; details: Gynecologic cancer cell panel viability, ATPlite luminescence, 48 h; series mostly up to 57.5 µM
Method in brief: as §1

[3] = test system: Hek293T; experiment: as above; details: Gynecologic cancer cell panel viability, ATPlite luminescence, 48 h, control line for the selectivity index; series mostly up to 57.5 µM
Method in brief: as §1

[4] = test system: JEG-3; experiment: as above; details: Gynecologic cancer cell panel viability, ATPlite luminescence, 48 h; series mostly up to 57.5 µM
Method in brief: as §1

[5] = test system: OV90; experiment: as above; details: Gynecologic cancer cell panel viability, ATPlite luminescence, 48 h; series mostly up to 57.5 µM
Method in brief: as §1

[6] = test system: PA-1; experiment: as above; details: Gynecologic cancer cell panel viability, ATPlite luminescence, 48 h; series mostly up to 57.5 µM
Method in brief: as §1

[7] = test system: SKOV3; experiment: as above; details: Gynecologic cancer cell panel viability, ATPlite luminescence, 48 h; series mostly up to 57.5 µM
Method in brief: as §1

[8] = test system: Tov-21-G; experiment: as above; details: Gynecologic cancer cell panel viability, ATPlite luminescence, 48 h; series mostly up to 57.5 µM
Method in brief: as §1

[9] = test system: Tov112D; experiment: as above; details: Gynecologic cancer cell panel viability, ATPlite luminescence, 48 h; series mostly up to 57.5 µM
Method in brief: as §1

[10] = Drug repurposing screens with cells derived from glioblastoma tumor samples (AID 1345199); details: GBM patient neurospheres viability, ATP luminescence, 48 h; further: nearly all actives have a fitted effect of over 40% in size; further: potency means the concentration at half of the fitted maximal effect
Method in brief: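 Primary testing used CD133+ neurospheres from four GBM patients, seven concentrations, 48 h exposure and ATP-based viability; confirmation added three slower-growing patient lines.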

[11] = at 45.9 µM (top of the series), tumour line B
[12] = at 46.1 µM (top of the series), tumour line C
[13] = at 20 µM (top of the series), tumour line C
[14] = at 45.9 µM (top of the series), tumour line D
[15] = at 46 µM (top of the series), tumour line A

SMILES	Potency [1]	Potency [2]	Potency [3]	Potency [4]	Potency [5]	Potency [6]	Potency [7]	Potency [8]	Potency [9]	activity, negative = cell killing [10, 11]	activity, negative = cell killing [10, 12]	Potency ([10]; tumour line A)	activity, negative = cell killing [10, 13]	Potency ([10]; tumour line D)	activity, negative = cell killing [10, 14]	activity, negative = cell killing [10, 15]	activity, negative = cell killing ([10]; at 21.2 µM (top of the series), tumour line B)	activity, negative = cell killing ([10]; at 21.2 µM (top of the series), tumour line D)
OC(C#CCN1CCCC1)(c1ccccc1)c1ccccc1	inactive	inactive	inactive	inactive	inactive	inactive	inactive	inactive	inactive	-17.2%	-29.1%	11.2 µM (active)						
O=C1C(=O)c2ccccc2C(O)=C1C1CCC(c2ccc(Cl)cc2)CC1 (configuration not stated)	inactive	inactive	inactive	inactive	inactive	inactive	inactive	inactive	inactive			14.1 µM (active)	-16.4%	8.91 µM (active)				
Cc1c[nH]c2ccccc12	inactive	inactive	inactive	inactive	inactive	inactive	inactive	inactive	inactive	-3.32%	-16.3%				-13.8%			
C/C=C/C=N/NC(=O)c1ccncc1	inactive	inactive	inactive	inactive	inactive	inactive	inactive	inactive	inactive	-13.6%	-22.3%				-18.3%			
CCCCOC(=O)CC(CC(=O)OCCCC)(OC(C)=O)C(=O)OCCCC	inactive	inactive	inactive	inactive	inactive	inactive	inactive	inactive	inactive	-5.84%	-12.4%				-7.23%			
NC1CCN(c2nc3c(cc2F)c(=O)c(C(=O)O)cn3-c2ccc(F)cc2F)C1 (configuration not stated)	inactive	inactive	inactive	inactive	inactive	inactive	inactive	inactive	inactive	-3.86%					-30%	-29.1%		
Nc1nc(-c2ccccc2)c(Br)c(=O)[nH]1	inactive	inactive	inactive	inactive	inactive	inactive	inactive	inactive	inactive	-8.97%					-11.4%	-28.3%		
CN(C)C(=O)Nc1ccc(Cl)c(Cl)c1	inactive	inactive	inactive	inactive	inactive	inactive	inactive	inactive	inactive	-10.4%	-10.1%				-7.69%			
CC(C)=CCOc1ccc(/C=C/C(=O)c2ccc(OCC=C(C)C)cc2OCC(=O)O)cc1	inactive	inactive	inactive	inactive	inactive	inactive	inactive	inactive	inactive	16%	-4.09%				-25.2%			
O=C(O)C1(C(=O)O)CCC1.[NH2-].[NH2-].[Pt+2]	inactive	inactive	inactive	inactive	inactive	inactive	inactive	inactive	inactive	-20.6%	-13.1%				-8.04%			
C[N+]12CCC(CC1)C(OC(=O)C(O)(c1ccccc1)c1ccccc1)C2 (configuration not stated)	inactive	inactive	inactive	inactive	inactive	inactive	inactive	inactive	inactive				-3.46%				-10.6%	-5.49%
C=CCN1CCc2nc(N)sc2CC1	inactive	inactive	inactive	inactive	inactive	inactive	inactive	inactive	inactive	-26.9%	-3.6%				-19.4%			
CC1(C)OC[C@@H]2O[C@@]3(C(=O)O)OC(C)(C)O[C@H]3[C@@H]2O1	inactive	inactive	inactive	inactive	inactive	inactive	inactive	inactive	inactive	2.23%	-11.9%				2.89%			
O=C1c2cccc3c2[C@H](CCC3)CN1[C@@H]1CN2CCC1CC2	inactive	inactive	inactive	inactive	inactive	inactive	inactive	inactive	inactive	-28.4%		11.2 µM (active)		11.2 µM (active)				
CC(=O)O[C@H]1C[C@@H]2CC[C@@H]3[C@H](CC[C@@]4(C)[C@H]3C[C@H]([N+]3(C)CCCCC3)[C@@H]4OC(C)=O)[C@@]2(C)C[C@@H]1N1CCCCC1	inactive	inactive	inactive	inactive	inactive	inactive	inactive	inactive	inactive	-12.1%	-3.89%				-1.11%			
COc1ccc(C(=O)c2ccccc2)c(O)c1	inactive	inactive	inactive	inactive	inactive	inactive	inactive	inactive	inactive	1.18%	-6.38%				-2.35%			
